Hit rate of the full screen: of about 330,000 compounds, about 2,600 (0.79%) were called active. What follows is part of a selection rich in actives, with near analogues and random picks from the rest. A number with no mark means an inactive call.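 Rule for the calls: active = mean ATP rescue above about 67%, or every replicate alone reaching that limit (limit read from the data, passing the limit was not always enough); inconclusive = no clear call, values can overlap the other calls; inactive = mean under the limit and some replicate under it.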

This assay can be described thus: protection of differentiated C2C12 cells from simvastatin – single point, plate reader, primary screen (AID 602340).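 Note: myotubes were challenged with 10 µM simvastatin during compound exposure.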 Conditions: C2C12 myotubes + simvastatin, ATP luminescence, 48 h; at 7.49 µM; hits give high values.
As to `COc1cccc(C(c2nnnn2-c2ccc3c(c2)OCCO3)N2CCC3(CC2)C(=O)NCN3c2ccccc2)c1OC` (stereo not given), the rescue of ATP level was -28%.
As for `Cc1cc(OCc2cc(C(=O)O)oc2C)c2c3c(c(=O)oc2c1)CCCC3`, the figure is 23.5%; as for `COc1ccc(C(=O)C2CN(C)CC2C(=O)c2ccc(OC)cc2)cc1` (stereo not given), 152% (active).
As for `Cc1ccc(C2CN(C)CC2C(=O)c2ccc(F)cc2)cc1` (stereo not given), the figure is -5.74%; as for `COc1cccc(-c2ccc3n(c2=O)C[C@H]2[C@H](CO)[C@@H](C(=O)O)[C@@H]3N2C(=O)c2cnccn2)c1`, 13.9%.
Next, `O=C(O)[C@H]1[C@H](CO)[C@H]2Cn3c(ccc(-c4ccccc4)c3=O)[C@@H]1N2S(=O)(=O)c1ccccc1F`: 21.2%; `COc1ccccc1CN1CCN(C(=O)Cc2ccccc2)CC1`: -9.85%.
On to `COc1ccc(C(=O)CC2C(=O)N(C)C(=O)N(C)C2=O)cc1`, for which the rescue of ATP level was -12%.
As for `CCN1CCN(C(=O)Cc2coc3cc(C)cc(C)c23)CC1`, the figure is 104% (active).
`CCn1cc(CN2CCCC(C(=O)c3cccc(C(F)(F)F)c3)C2)cn1` (stereo not given): the rescue of ATP level was -1.69%.

For the origin of these results see PubChem BioAssay AID602340 (Broad Institute, 2012).
